# Among all 370,000 compounds or so, about 4,800 (1.3%) were called active.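 How the source made its calls: active means inhibition above about 21% made by adding two undisclosed values (limit read from the data); inactive means the rest.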 Only a selection was taken, and actives are over-represented in it overall.
# Target: Protein arginine N-methyltransferase 1 (Homo sapiens) (UniProt Q99873)
# Experiment: PRMT1 methyltransferase inhibitors, primary screen, biochemical, fluorescence polarization (AID 652257)
# Conditions: recombinant PRMT1, activity-based probe fluorescence polarization; at 2.79 µM; hits give high values
# Chain of Protein arginine N-methyltransferase 1 (Homo sapiens) (Q99873 whole entry, looked up): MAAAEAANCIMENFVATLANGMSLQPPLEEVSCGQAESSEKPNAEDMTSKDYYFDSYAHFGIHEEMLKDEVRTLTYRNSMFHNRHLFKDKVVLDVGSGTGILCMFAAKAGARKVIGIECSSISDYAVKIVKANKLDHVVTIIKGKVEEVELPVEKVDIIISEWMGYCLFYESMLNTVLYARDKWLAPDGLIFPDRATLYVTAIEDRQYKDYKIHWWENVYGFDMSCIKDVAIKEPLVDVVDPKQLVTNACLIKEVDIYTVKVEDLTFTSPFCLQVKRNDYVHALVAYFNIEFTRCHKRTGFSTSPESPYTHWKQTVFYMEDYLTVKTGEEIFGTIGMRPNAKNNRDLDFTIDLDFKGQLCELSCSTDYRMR
row,Structure (SMILES),inhibition
1,O=C(NCCCN1CCN(c2ccc(F)cc2)CC1)Nc1ccc([N+](=O)[O-])cc1,-0.66% (inactive)
2,Cc1cc(S(=O)(=O)NC2CCCC2)ccc1-n1cnnn1,3.87% (inactive)
3,O=C(CNS(=O)(=O)c1ccccc1)NCC(=O)OCc1ccccc1F,1.67% (inactive)
4,O=C(COC(=O)Cc1ccc(F)cc1)Nc1cc(S(=O)(=O)N2CCOCC2)ccc1N1CCCC1,-0.54% (inactive)
5,COc1cccc2c1OCC(CN1CCN(C3CCCCC3)C(CCO)C1)=C2 (centres undefined),-3.92% (inactive)
6,Brc1ccccc1CN1CCC(Cc2ccccc2)CC1,-1.49% (inactive)
7,O=C(NC1CCC1)c1ccc(C#CC2CC2)cn1,-0.43% (inactive)
8,Cn1c(SCC(=O)N2CCCc3ccccc32)nc2ccccc2c1=O,0.04% (inactive)
9,Cc1ccc(Cn2cc(CN3[C@@H](CC(C)C)COc4ccc(Cl)cc4S3(=O)=O)nn2)cc1,-3.14% (inactive)
10,O=C(OC12CC3CC(CC(C3)C1)C2)c1ccc(NCc2cc(O)ccc2O)cc1,19.5% (inactive)
11,COCC1CCN(C(=O)c2ccc3oc(Cc4ccccc4)nc3c2)C1 (centres undefined),-0.25% (inactive)
12,Cc1nc2sc(C(c3ccco3)N3CCOCC3)c(O)n2n1 (centres undefined),49.8% (active)
13,CCOC(=O)[C@@]12CN(C(=O)OC(C)(C)C)CC=C1N(Cc1ccc(OC)cc1)C(=O)[C@H]2CC(=O)NCc1ccc(OC)c(OC)c1,-3.24% (inactive)
14,CCOc1ccc(-c2nc(C)sc2CC(=O)O)cc1,4.47% (inactive)
15,COc1cccc(N2CCN(CC(=O)N(C)Cc3ccc(F)cc3)CC2)c1,0.17% (inactive)
16,NS(=O)(=O)c1cccc(NC(=O)COC(=O)/C=C/c2ccco2)c1,8.16% (inactive)
17,N#CCC(=O)N/N=C/c1ccc(SCC(=O)Nc2ccccc2)o1,4.99% (inactive)
18,O=C(Oc1ccccc1Cl)c1ccc(N2CCOCC2)c([N+](=O)[O-])c1,-1.29% (inactive)
19,CCn1c(CSCc2c(Cl)cccc2Cl)n[nH]c1=S,-0.4% (inactive)
20,Nc1nc(NC(=O)/C=C/c2ccc(F)cc2)nn1-c1ccccc1,-3.14% (inactive)
21,C#CCN([C@H](C(=O)OC)C(C)CC)S(=O)(=O)c1ccccc1Br (some centres undefined),1.85% (inactive)
22,O=C(Nc1ccccc1Cl)/C(Cl)=C(\Cl)S(=O)c1ccccc1 (centres undefined),80.3% (active)
23,CNC(=S)NNC(=O)c1ccc(N(C)C)cc1,-0.78% (inactive)

row,Structure (SMILES),inhibition
1,CCOC(=O)C(NC(=O)CC(C)C)(Nc1sc2c(c1C(N)=O)CCCC2)C(F)(F)F (centres undefined),0.14% (inactive)
2,COc1ccccc1C(=O)NN1C(=O)C2C3C=CC(O3)C2C1=O (centres undefined),35.6% (active)
3,Cc1ccc(OCC(=O)Nc2ccc(C(=O)O)cc2NC(=O)COc2ccc(C)c(C)c2)cc1C,-0.54% (inactive)
4,O=C(NCCC1=CCCCC1)C1CCN(S(=O)(=O)c2ccc(Cl)s2)CC1,2.95% (inactive)
5,O=C(c1ccccc1)c1ccc(-c2ccccc2C(=O)NC2CCCCN(Cc3ccc(Cl)cc3)C2=O)cc1 (centres undefined),-3.72% (inactive)
6,COc1ccccc1NC(=O)CCN1CCN(c2ccc(Cl)cc2)CC1,1.94% (inactive)
7,CCCC1CCC2(CCCN2CCOC(=O)NCc2ccccc2)CC1 (centres undefined),5.29% (inactive)
8,Cc1cccc(Oc2c([N+](=O)[O-])c(=O)n(C)c3ccccc23)c1,30% (active)
9,CC(=O)N1CC(C)c2scc(C)[n+]2-c2ccccc21 (centres undefined),53.9% (active)
10,CCc1ccc(N(C(=O)c2csnn2)C(C(=O)NC2CCCCC2)c2ccncc2)cc1 (centres undefined),0.98% (inactive)
11,Fc1ccc2nc(COCc3nc4ccc(F)cc4[nH]3)[nH]c2c1,-1.38% (inactive)
12,CC(=O)Nc1cc(-c2ccccc2N(C)C)cn2c(-c3ccc(F)c(Cl)c3)cnc12,49.4% (active)
13,CCOC(=O)[C@]12CCCC=C1N(Cc1ccc(OC)cc1)C(=O)[C@@H]2CC(=O)NCc1cccs1,7.82% (inactive)
14,Cc1cccc(NC(=O)C[C@H]2CC[C@H]3[C@@H](COc4ccc(NC(=O)Nc5ccccc5)cc4C(=O)N3C)O2)c1,0.26% (inactive)
15,COc1ccc(Cl)cc1C=CC=Nc1ccc(S(N)(=O)=O)cc1,-7.11% (inactive)
16,COc1cc(C(=O)Nc2cc(C(F)(F)F)ccc2N2CCOCC2)ccc1O,-2.71% (inactive)
17,COc1ccc(N(CC(=O)N2CCOCC2)S(=O)(=O)c2ccccc2)cc1Cl,3.25% (inactive)
18,O=C1OC(NC(=O)c2ccccc2)C(N2CCOCC2)=C1Cl (centres undefined),0.25% (inactive)
19,C=CCn1c2c(c3ccccc31)CCC2,0.09% (inactive)
20,CCS(=O)(=O)Nc1cc(C(=O)OC)ccc1C(=O)OC,4.51% (inactive)
21,O=C(c1ncn2c1c(=O)[nH]c1ccccc12)N1CCc2ccccc2C1,-1.56% (inactive)
22,O=S1(=O)c2ccc(N3CCN(Cc4ccccc4F)CC3)cc2Oc2ccccc2CN1Cc1cn(Cc2ccc(Cl)cc2)nn1,-3.79% (inactive)
23,c1ccc(CN2CCC(N=C3NN=C(c4ccc5c(c4)OCCO5)CS3)CC2)cc1,27.6% (active)

row,Structure (SMILES),inhibition
1,CCOc1ccccc1N1C(=O)CC(Sc2nccc(C)n2)C1=O (centres undefined),14.4% (inactive)
2,COc1ccc(-n2c(SCC(=O)Nc3ccc4c(c3)OCCO4)nnc2-c2ccc(Cl)cc2)cc1,-2.7% (inactive)
3,COc1ccc(COCCN2CCN(S(=O)(=O)c3ccccc3)CCC2=O)cc1,1.29% (inactive)
4,Cc1cc(=O)cc(C)[nH]1,-3.92% (inactive)
5,COC(=O)C[n+]1cccc2ccccc21,38.1% (active)
6,COc1cccc(NC(=O)CN(C)C(=O)c2cc(Cl)nc3ccccc23)c1,-4.52% (inactive)
7,O=C(/C=C/c1ccc([N+](=O)[O-])o1)NNC(=O)c1ccc(F)cc1,5.67% (inactive)
8,CC(=O)c1cccc(NC(=O)CN2C(=O)c3cccnc3Oc3ccc(Cl)cc32)c1,1.98% (inactive)
9,COc1ccc(-n2c(SCC(=O)NC3CCCC3)nnc2-c2ccncc2)cc1,4.19% (inactive)
10,O=C(c1cccnc1)N(c1cc2sc(=O)oc2c2ccccc12)S(=O)(=O)c1ccccc1,78.8% (active)
11,COCC(C)NC(=O)CSc1nc2nn(-c3ccccc3)c(=O)c-2c2n1CCCCC2 (centres undefined),5.41% (inactive)
12,COc1cc(NC(=S)NNC(=O)CC(C)C)c(OC)cc1Cl,5.88% (inactive)
13,C=CCSC1=C(C#N)C(c2cc(Br)c(O)c(OC)c2)CC(=O)N1 (centres undefined),23.6% (active)
14,COc1cc(C2CC(=O)N3CN(Cc4ccccc4)CSC3=C2C#N)ccc1OCc1ccccc1 (centres undefined),38.8% (active)
15,O=C(Nc1cccc(Cl)c1)c1cc(S(=O)(=O)N2CCCCC2)c[nH]1,3.07% (inactive)
16,C=CC1=C(C(=O)O)N2C(=O)[C@@H](NC(=O)/C(=N/OCC(=O)O)c3csc(N)n3)[C@H]2SC1,28.6% (active)
17,Cc1ccc(NC(=O)C(CC(=O)O)C2CCCO2)c(C)c1 (centres undefined),2.66% (inactive)
18,Cc1sc2nc(SCC(=O)c3ccc(O)c(O)c3)n(Cc3ccco3)c(=O)c2c1C,25.1% (active)
19,CCC(C)(C)NC(=O)C(c1cccc(OC)c1OC)N(CC(C)C)C(=O)CCC(=O)Nc1cc(C)on1 (centres undefined),-2.2% (inactive)
20,COc1ccc(Cn2cc(CN3[C@@H](CC(C)C)COc4cc(Br)ccc4S3(=O)=O)nn2)cc1,-4.17% (inactive)
21,S=c1[nH]nc(-c2ccccc2)n1/N=C/c1c[nH]c2ccccc12,25.5% (active)
22,CCOC(=O)C1(Cc2cccc(OC)c2)CCCN(C(=O)CCSC)C1 (centres undefined),2.68% (inactive)
23,O=C(CN1CCc2ccccc21)NC(c1ccccc1)c1ccccc1,-3.28% (inactive)

row,Structure (SMILES),inhibition
1,CSc1cc(C)[nH]c(=O)n1,2.31% (inactive)
2,CCOC(=O)c1cc2n(c1N)-c1ccccc1C2=O,29.4% (active)
3,N#C/C(=C/c1ccc(N2CCCCC2)o1)C(=O)NCCc1c[nH]c2ccccc12,-51.4% (inactive)
4,N[C@@H](Cc1ccccc1)C(=O)N1CCC[C@@H]1C(=O)N1CCC2CCN(S(=O)(=O)c3ccccc3)CC21 (some centres undefined),3.14% (inactive)
5,CCC(=O)Nc1c(S(=O)(=O)c2ccccc2)c2nc3ccccc3nc2n1Cc1ccccc1,0.02% (inactive)
6,COC(=O)C1CN(Cc2ccc(F)cc2)CCS(=O)(=O)N1Cc1ccc(Cl)cc1 (centres undefined),0.79% (inactive)
7,COc1cccc(NC(=O)COC(=O)/C=C/c2ccco2)c1,34.6% (active)
8,Cc1ccccc1NC(=O)CSC1=NCCN1,9.55% (inactive)
9,CCN(C(=O)[C@@H](C1CC1)[C@@H](O)c1ccc2ccccc2c1)c1ccccc1,-0.98% (inactive)
10,CC(C(=O)Nc1ccc(O)c(C(=O)O)c1)N1C(=O)/C(=C/c2cccs2)SC1=S (centres undefined),26.4% (active)
11,COc1cccc(N2CC(NS(=O)(=O)c3cccs3)CC2=O)c1 (centres undefined),0.96% (inactive)
12,COc1ccc(OCC(=O)Nc2nnc(-c3ccco3)s2)cc1,22.1% (active)
13,C[C@H]1CN([C@@H](C)CO)S(=O)(=O)c2ccc(Br)cc2O[C@H]1CN(C)C(=O)c1cnccn1,-6.2% (inactive)
14,COc1cccc(N(C)C(=O)[C@@H](C)[C@@H](O)c2ccc3ccccc3c2)c1,-1.81% (inactive)
15,CN1C(=O)C(Br)(Br)CC1c1cccnc1 (centres undefined),1.18% (inactive)
16,Cc1ccc(Cn2cc(COC(=O)N(C)Cc3ccccc3)nn2)cc1,0.99% (inactive)
17,N#Cc1ccccc1-n1c(N)c(C(=O)N2CCCC2)sc1=S,12.5% (inactive)
18,COc1cc(-c2nnn(CC(=O)NCc3ccccc3)n2)cc(OC)c1OC,2.73% (inactive)
19,CC(c1ccc(N)cc1)c1cn(C)c2ccccc12 (centres undefined),-3.45% (inactive)
20,COc1cc(C2C(C(=O)c3ccco3)=C(O)C(=O)N2c2cc(C)on2)ccc1OCc1ccccc1 (centres undefined),4.72% (inactive)

# — PubChem BioAssay AID652257 (The Scripps Research Institute Molecular Screening Center, 2013)
